From PubChem BioAssay (EPA / NIEHS) come the findings set out here.

Several values for one entry are separate records, joined by “and”; a condition that tells them apart may be missing. Identical values can stand only once. Activity calls are given as the source filed them. Rule for the calls: active = hit-call score of the fitted dose curve at least 0.9, where 1 is the maximum; inactive = score below 0.9.

In general, AC50 refers to the concentration at which the activity in the assay is half-maximal.

Read-out in the assay: Plasminogen activator inhibitor-1 (PAI1), SERPINE1 (gene 5054)
As to the kind of experiment: BSK_KF3CT_PAI1: BioMAP Diversity Plus: KF3CT Assay for Plasminogen activator inhibitor-1 (PAI1) Biomarker Activity (AID 2284252). To be noted: primary human keratinocytes with fibroblasts. The procedure:
BSK_KF3CT is a cell-based, multiplexed-readout assay that uses keratinocytes and foreskin fibroblasts, a human skin primary cell co-culture, with measurements taken at 24 hours after chemical dosing in a 96-well plate.BSK_KF3CT_PAI1 is an assay component measured in the BSK_KF3CT assay. It measures PAI-1 antibody related to regulation of gene expression using ELISA technology.Data from the assay component BSK_KF3CT_PAI1 was analyzed at the endpoint, BSK_KF3CT_PAI1, in the positive analysis fitting direction relative to DMSO as the negative control and baseline of activity. Using a type of binding reporter, gain or loss-of-signal activity can be used to understand protein changes. To generalize the intended target to other relatable targets, this assay endpoint is annotated to the 'cytokine' intended target family, where the subfamily is 'plasmogen activator inhibitor'.
The levels of cell surface (or secreted, indicated by the prefix "s") biomarker endpoints were measured by ELISA. Overt cytotoxicity to cells in confluent adherent cultures (all systems other than the BT system) was assessed by measuring total protein levels using sulforhodamine B (SRB) staining in parallel cultures at the time of biomarker measurements, indicated as SRB endpoints. For proliferation assays for adherent cell types, individual cell types are cultured at sub-confluence and relative cell numbers quantified by SRB staining at time points optimized for each system (48 h: 3C and CASM3C systems; 72 h: BT and HDF3CGF systems; 96 h: SAg system). SRB was performed by staining cells with 0.1% SRB after fixation with 10% TCA and reading wells at 560 nm.Viability and proliferation of PBMC (T cells) was quantified by Alamar Blue reduction for the SAg and BT systems. For PBMC viability (referred to as PBMC Cytotoxicity within the assay endpoint names), cells were plated (75,000/well in a 96-well plate) and then chemical samples added for 1 h before addition of activators, SEB and TSST-1 (20 ng/mL final concentration each). Cells were incubated for 90 h. Then, Alamar Blue (20 uL/well) (Invitrogen, Cat DAL1100) was added for 6 h, and the plates were read with a fluorescence microplate reader at 546/580 nm (excitation/emission). For PBMC proliferation, cells were plated and activated as above but incubated for only 16 h prior to addition of Alamar Blue. Plates were read after 6 h.
Take `O=S(=O)(F)C(F)(F)C(F)(F)C(F)(F)C(F)(F)C(F)(F)C(F)(F)C(F)(F)C(F)(F)F`: the result was inactive.
On the same count and under the same terms, with `FC(F)(F)C(F)(C(F)(F)F)C(F)(F)C(F)(F)CC1CO1` (stereo not given) the entry was “inactive”; with `OCC(F)(F)OC(F)(F)C(F)(F)OC(F)(F)C(F)(F)OC(F)(F)CO`, “inactive”; with `O=C(O)C(F)(F)C(F)(F)C(=O)O`, “inactive”.
On the same count and under the same terms, under `O=C(O)C(F)(F)OC(F)(F)C(F)(F)OC(F)(F)C(=O)O` stands “inactive”.
As to `COC(=O)C(F)(F)C(F)(F)OC(F)(C(F)(F)F)C(F)(F)OC(F)=C(F)F` (stereo not given), the outcome was inactive.
Consider `OCC(F)(F)OC(F)(F)C(F)(F)OC(F)(F)C(F)(F)OC(F)(F)F`, for which the AC50 was 43.8 µM (active) and 44 µM (active).
With `CC(O)C(F)(F)C(F)(F)F` (stereo not given), the outcome was inactive.
With `COP(=O)(CCC(=O)NCO)OC`, the outcome was inactive.
In the case of `C=CC(=O)OCC(F)(F)C(F)F`, the outcome was inactive.
As for `NC(=O)C(F)(F)C(F)(F)F`, the outcome was inactive.
Take `O=C(O)C=CC(F)(C(F)(F)F)C(F)(F)F`: the result was inactive.
`OCC(F)(F)OC(F)(F)C(F)(F)OC(F)(F)CO`: the result was inactive.
On to `O=C(O)C(F)(OC(F)(F)C(F)(F)C(F)(F)F)C(F)(F)F` (stereo not given), for which the result was inactive.
For `O=C(O)C(F)(F)OC(F)(F)C(F)(F)OC(F)(F)F`, the outcome was inactive.
